Structures are written as SMILES. Among all 420,000 compounds or so, about 50,000 (12%) were called active. About 26% were inconclusive and are not listed. The call rests on the fitted dose curve; in most records, active means well fitted inhibition curve with a large enough effect; inconclusive means small, poorly fitted or top-dose-only effect; inactive means flat fitted curve, though single readings scatter. The entries come from a sample that favours actives as a whole. A call without a number means that no potency is given here.

For 101 compounds, Potency and activity change, negative = growth inhibition results are on record in PubChem BioAssay AID686979 (National Center for Advancing Translational Sciences (NCATS), 2013).
Potency means the concentration at half of the fitted maximal effect.

The nature of this assay: qHTS for Inhibitors of human tyrosyl-DNA phosphodiesterase 1 (TDP1): qHTS in cells in presence of CPT. Further: nearly all actives have a fitted effect of over 55% in size. The following applies: chicken DT40 Tdp1-/-;hTDP1 cells + 20 nM CPT, ATP luminescence, 48 h; series mostly up to 46.2 µM. Summed up:
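Cell growth measured by CellTiter-Glo luminescence after a minimum 48 h, 37 C compound exposure with 20 nM CPT in Tdp1-knockout DT40 cells stably expressing hTDP1, seeded 400/well; qHTS titration format.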
With `COc1ccc(S(=O)(=O)N2CCC(C(=O)OCC(=O)c3ccccc3)CC2)cc1[N+](=O)[O-]`, the Potency result is “inactive”. With `Cc1ccc(-n2nc3ccc(NC(=O)/C=C/c4ccco4)cc3n2)cc1C`, the Potency was 23.1 µM (active). `COc1ccc(C)cc1NC(=O)CSc1nnc2ccc(-c3ccccn3)nn12`: the Potency entry is “inactive”. Same read-out and setting: to `COc1ccc(-c2cc3ccc(OCc4nn[nH]n4)cc3oc2=O)cc1` belongs “inactive”. Turning to `O=c1cc(-c2ccccc2)n2c(SCc3ccccc3)nnc2[nH]1`, the Potency result was “inactive”. On to `O=C(COc1ccc([N+](=O)[O-])cc1)Nc1ccc(N2CCCC2)cc1`, for which the Potency result is “inactive”. On the same count and under the same terms, then `Cc1cc(C)c(C#N)c(Nc2cccc(Br)c2)n1`, with “inactive”; and `Cc1ccccc1CSc1nc(-c2ccccc2)nc2c1Cc1c(CO)cnc(C)c1O2`, with “inactive”; and `COc1cccc(/C=C/C(=O)OCC(=O)N2CCCc3ccccc32)c1`, with “inactive”. Consider `Cc1ccc(CNC(=O)COC(=O)C2CCC2)cc1`, for which the Potency entry was “inactive”. For `CCCCc1nnc(NC(=O)CSc2nc(C)cc(=O)[nH]2)s1`, the Potency entry is “inactive”.

As for `CCCCC[C@H]1CN(C2CCCCC2)C(=O)[C@@H]1CC(=O)NCc1ccc(OC)cc1`, the Potency was 16.4 µM (active). Regarding `O=c1c2ccccc2nc2n1C(CSc1ccc(Cl)cc1)CN2` (stereo unspecified), the Potency result is “inactive”.

For `O=C(CSc1n[nH]c(-c2cccnc2)n1)Nc1ccc(Cl)cc1`, the Potency entry is “inactive”. For the compound `CC(=O)Nc1ccc(S(=O)(=O)NCC2CCC(C(=O)NCCc3ccccc3)CC2)cc1` (stereo unspecified), the Potency result was “inactive”. Still for that read-out and setting: to `C[C@H]1CN([C@@H](C)CO)S(=O)(=O)c2ccc(-c3cccc(F)c3)cc2O[C@@H]1CN(C)C` belongs “inactive”. The same measure, in the same setting: then `COc1ccc(C2CC(=O)Nc3c2c(=O)nc2c(C)cccn32)cc1OC` (stereo unspecified), with “inactive”. As to `O=C(COC(=O)c1cccnc1Cl)NC12CC3CC(CC(C3)C1)C2`, the Potency entry is “inactive”. `CCc1nnc(NC(=O)C2CCCN2S(=O)(=O)c2ccccc2)s1` (stereo unspecified): the Potency result is “inactive”. Still for that read-out and setting: to `O=C(NCc1ccccc1)C1CCCN(S(=O)(=O)c2cccs2)C1` (stereo unspecified) belongs “inactive”. On the same count and under the same terms, to `COc1cc2c(=O)n(C)c3ccccc3c2cc1OC` belongs 13 µM (active). As for `O=S(=O)([N-]c1nc2ccccc2nc1-[n+]1ccc(Cc2ccccc2)cc1)c1ccc(Br)s1`, the Potency was 14.6 µM (active). As to `COc1ccc2oc(=O)c(C(=O)O)cc2c1`, the Potency result was “inactive”. Consider `COc1cccc(C(=O)NNC(=O)c2cccc(F)c2)c1`, for which the Potency result was “inactive”. The same measure, in the same setting: then `CCc1cccc(NC(=S)N(CCN(C)C)C2CCN(C(C)C)CC2)c1`, with “inactive”; and `O=C(NCCCN1CCCCCC1)C1CC(=O)N(C2CCCC2)C1` (stereo unspecified), with “inactive”.

As for `COc1cc(C(c2c(NC(=O)c3ccco3)sc(C)c2C)N2CCOCC2)cc(OC)c1OC` (stereo unspecified), the Potency was 23.1 µM (active). Still for that read-out and setting: to `COc1cc(NC(=O)CCS(=O)(=O)c2ccc3c(c2)oc(=O)n3C)cc(OC)c1` belongs “inactive”; to `CC(=O)c1cccc(NC(=O)Nc2ccc(C)cc2)c1`, “inactive”. Still for that read-out and setting: to `Cc1nn(Cc2ccccc2)c(C)c1C(=O)NCCCN1CCCC1=O` belongs “inactive”; to `O=C(N/N=C/c1ccsc1)c1cc(O)cc(O)c1`, “inactive”. Still for that read-out and setting: then `O=C(Nc1ccccc1)c1nnsc1S(=O)(=O)c1ccc(Cl)cc1`, with 4.61 µM (active).

With `COc1cccc(C(=O)NCC(=O)OCc2cc(=O)n3ccsc3n2)c1`, the Potency entry is “inactive”. Still for that read-out and setting: to `C[C@]12c3[nH]c4ccc(Cl)cc4c3CCN1C(=O)[C@@H](CC(=O)NCCCn1ccnc1)C[C@@H]2C(=O)N1CCOCC1` belongs “inactive”; to `COc1ccc(-c2nc3ccccc3c(=O)n2CCc2ccc(O)cc2)cc1`, 14.6 µM (active). On the same count and under the same terms, to `COc1ccc(CCNC(=O)c2ccco2)cc1` belongs “inactive”; to `CC(=O)Nc1ccc(S(=O)(=O)N2CCN(CCCOc3cc(C)ccc3C)CC2)cc1`, 25.9 µM (active). The same measure, in the same setting: to `Cc1ccccc1C(=O)O` belongs “inactive”. As for `CC(=O)Nc1cc(C(=O)O)ccc1S(=O)(=O)c1ccc(Cl)cc1`, the Potency result was “inactive”. Take `Cc1ccc(NNC(=O)c2cccs2)cc1Cl`: the Potency entry was “inactive”.

For `O=C(CN(CC1CCCO1)C(=O)CNS(=O)(=O)c1ccc(F)cc1)NCc1ccco1` (stereo unspecified), the Potency entry was “inactive”.

For the compound `C=CCNC(=S)N1CCN(CCN=Cc2c(C)[nH]n(-c3ccc([N+](=O)[O-])cc3)c2=O)CC1`, the Potency result is “inactive”.

In the case of `CCOC(=O)c1ccc(NC(=O)c2cc(=O)[nH]c3ccccc23)cc1`, the Potency result was “inactive”.

As for `Cc1ccc(S(=O)(=O)N[C@H](CO)C(C)C)cc1`, the Potency entry was “inactive”. Same read-out and setting: to `Cc1cc2c(C)nc(N/N=C/c3ccccc3)nc2o1` belongs “inactive”; to `COc1ccc(C(=O)Oc2ccc(-c3nnco3)cc2)cc1S(=O)(=O)N1CCOCC1`, “inactive”; to `O=C(N=C1SC2CS(=O)(=O)CC2N1Cc1ccccc1)c1ccccc1` (stereo unspecified), “inactive”.

Take `Cc1ccc(-c2cc(=O)c3ccc(Cl)cc3[nH]2)cc1`: the Potency result was “inactive”. Take `CCOc1ccccc1NC(=O)CCS(=O)(=O)c1cccc2nsnc12`: the Potency entry was “inactive”.

With `COC(=O)c1ccc(CNC(=O)c2ccc(S(=O)(=O)N3CCCCCC3)cc2)cc1`, the Potency result was “inactive”. Regarding `COc1cc(SC#N)ccc1N=Cc1c(C)[nH]n(-c2ccc(C)cc2)c1=O`, the Potency was 2.59 µM (active). On to `CCN1C(=O)[C@H]2[C@@H](c3ccc(-c4ccc(OC)cc4)cc3)N[C@@](Cc3ccccc3)(C(=O)OC)[C@H]2C1=O`, for which the Potency is 18.4 µM (active).

`C/C(=N/NC(=O)CCc1ccccc1)c1ccco1`: the Potency result was “inactive”. For `COc1ccccc1CC(NC(C)=O)C(=O)NC1CCN(C(=O)Nc2ccccc2Cl)CC1` (stereo unspecified), the Potency result is “inactive”. On to `CCN(/N=C/c1ccccc1)c1cc(=O)n(C)c(=O)[nH]1`, for which the Potency result was “inactive”. For the compound `C[C@@H](C(=O)N1CCNCC1)n1cc(CCC(=O)O)nn1`, the Potency entry was “inactive”.

On to `COc1cc(C)nc(N2CCCC(C(=O)NCC(C)C)C2)n1` (stereo unspecified), for which the Potency result is “inactive”. As for `Cc1cccc(N2CCN(C(=O)COCc3cc(-c4ccc5c(c4)OCO5)on3)CC2)c1C`, the Potency result was “inactive”. Turning to `O=C(Nc1cc(S(=O)(=O)N2CCOCC2)ccc1Cl)c1cc(=O)c2ccccc2o1`, the Potency was 11.6 µM (active). Regarding `S=C(Nc1ccc2c(c1)OCO2)N1CCCC1`, the Potency entry was “inactive”. On the same count and under the same terms, to `Cc1c(C(=O)NCC2CC2)sc(=O)n1Cc1cccc(F)c1` belongs “inactive”. On the same count and under the same terms, then `CC(=O)c1cccc(NC(=O)C2COc3ccccc3O2)c1` (stereo unspecified), with “inactive”; and `CCCCc1nc2cc(C(=O)NCCc3cnn(C)c3)ccc2o1`, with “inactive”. `O=C(OC12CC3CC(CC(C3)C1)C2)c1ccc(NCc2cc(O)ccc2O)cc1`: the Potency was 2.06 µM (active). `FC(F)(F)c1cccc(-c2cn[nH]c2C2CCCN(Cc3cccn3-c3ccccn3)C2)c1` (stereo unspecified): the activity change, negative = growth inhibition was -7.96% [at 9.04 µM] (inactive). Regarding `CCOc1ccc(S(=O)(=O)N2CCC(C(=O)NCc3ccccn3)CC2)cc1Cl`, the Potency result was “inactive”.

Regarding `COc1ccc(-c2cn3nc(N4CCCC(C(=O)NCCCOC(C)C)C4)sc3n2)cc1` (stereo unspecified), the Potency is 13 µM (active). Still for that read-out and setting: then `O=C(NCc1ccccc1)C1CCN(C(=O)Cc2ccccc2)CC1`, with “inactive”; and `CN(Cc1ccccc1)C(=O)C(=O)c1cn(CC(=O)N2CCCC2)c2ccccc12`, with “inactive”. As for `C=C1CCN([C@@H](Cc2ccccc2)C(=O)N2CCOCC2)S(=O)(=O)c2ccccc21`, the Potency result is “inactive”.

Take `O=C(NCCSc1ncc(-c2ccccc2)[nH]1)c1ccco1`: the Potency result was “inactive”. On the same count and under the same terms, then `CSc1ccccc1NC(=O)CCS(=O)(=O)c1nc(-c2cccs2)cc(C(F)(F)F)n1`, with 10.3 µM (active). Turning to `CCc1ccc(C2C(C#N)=C(N)Oc3n[nH]c(CC(=O)OC)c32)cc1` (stereo unspecified), the Potency result is “inactive”. The same measure, in the same setting: then `Fc1ccc(-c2ccc(NCCN3CCOCC3)nn2)cc1`, with “inactive”; and `O=C(CSc1nc(O)c(Cc2ccccc2)c(=O)[nH]1)Nc1nc2c(s1)CCCC2`, with “inactive”; and `Cn1c(=O)c2c(nc(OCc3cccnc3)n2Cc2ccccc2)n(C)c1=O`, with 11.6 µM (active). Still for that read-out and setting: to `Cc1cnc(C(=O)Oc2cccc(Cl)c2Cl)cn1` belongs “inactive”; to `O=S(=O)(NCCc1ccccn1)c1cc(Cl)cc(Cl)c1O`, “inactive”; to `CC(=O)c1cc(-c2ccccc2)n(CC(=O)NC2CCCCC2)c1C`, “inactive”.

For `Cc1nc2ccccc2c(C(=O)O)c1-c1ccccn1`, the Potency result is “inactive”.

As to `Cc1ccc(N2CC(C(=O)NCCS(=O)(=O)N3CCN(c4ccccc4)CC3)CC2=O)cc1` (stereo unspecified), the Potency result was “inactive”.

Consider `O=C(NCc1ccncc1)C1CCN(C(=O)c2cccc(Cl)c2)CC1`, for which the Potency entry is “inactive”. Same read-out and setting: then `COc1ccccc1Cn1c(CO)nc2ccccc21`, with “inactive”.

Take `CCOc1ccc(CN2CCN(Cc3ccc(C)o3)CC2CCO)cc1` (stereo unspecified): the Potency entry was “inactive”. Same read-out and setting: to `CC(C)(Oc1ccc(Cl)cc1)C(=O)OCC(=O)NCCc1ccc(S(N)(=O)=O)cc1` belongs “inactive”. On the same count and under the same terms, to `CCOc1ccc(CC(=O)NCCS(=O)(=O)N2CCN(c3ccccc3)CC2)cc1` belongs “inactive”; to `O=C1CCN(Cc2ccc([N+](=O)[O-])cc2)CCN1[C@H](CO)Cc1ccccc1`, “inactive”; to `Cc1ccc(S(=O)(=O)N2CCN(C(=O)c3ccc(-n4cncn4)c([N+](=O)[O-])c3)CC2)cc1`, “inactive”. The same measure, in the same setting: then `CCCSc1nc2c(c(=O)[nH]c(=O)n2C)n1CCc1ccccc1`, with “inactive”; and `CCC(CC)C(=O)N1CC(=O)Nc2ccc(Br)cc2C1c1ccccc1` (stereo unspecified), with 23.1 µM (active).

With `O=C(COC(=O)/C=C/c1cccc(Cl)c1)NCCc1ccccc1`, the Potency entry was “inactive”.

As for `CCn1cc(CN2CCC(C(=O)Nc3cccc(-c4cccc(Cl)c4)c3)CC2)c(C)n1`, the Potency is 13 µM (active).

With `CCCC(O)(c1ccccc1)C(c1ccccc1)c1ccccn1` (stereo unspecified), the Potency result is “inactive”. On to `O=[N+]([O-])c1ccccc1/C=C/CN1CCC(O)CC1`, for which the Potency entry was “inactive”.

In the case of `COC(=O)Cc1c(-c2[nH]c3ccccc3c2CC(=O)OC)[nH]c2ccccc12`, the Potency was 20.6 µM (active). With `O=C(/C=C/c1ccc([N+](=O)[O-])o1)NNC(=O)c1ccc(F)cc1`, the Potency is 3.26 µM (active). For `Cc1ccc(Cc2nnc(SCC(=O)Nc3ccc(C)cc3C)[nH]c2=O)cc1`, the Potency result was “inactive”. Same read-out and setting: then `COc1ccc(/C=N/NC(=O)c2ccncc2)cc1CN1CCCc2ccccc21`, with “inactive”; and `COCCNC(=O)CSc1c(C)cnc2c1c(=O)n(C)c(=O)n2C`, with “inactive”; and `O=C(Nc1cccc(NC(=O)c2ccc(Br)cc2)c1)c1ccccc1`, with “inactive”. Still for that read-out and setting: then `COC(=O)c1ccc2c(c1)S(=O)(=O)NC2C` (stereo unspecified), with “inactive”.
